Measured values taken from PubChem BioAssay AID1159580 (chemical genetic matrix, 2015).
Hit rate of the full screen: of about 5,500 compounds, about 2,000 (36%) were called active. About 18% were inconclusive and are not listed. No stated cut-off is given here; in the data, active means normalized growth mostly below about 0.91 (no sharp cut-off); inconclusive means no clear call, values can overlap the other calls; inactive means mostly above about 0.92. This is one part of the list.

Assay: chemical genetic growth profiling, strain panel (AID 1159580);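 further: tested at 20 µM; growth read once vehicle control cultures reached saturation at 30 °C; 1 = growth at the plate median or of vehicle wells; lower values mean less growth of the strain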
Conditions: growth OD

Measured: normalized growth

CCC(C)C(OC(C)=O)C(=O)OC1C(O)C2C3(C)C=CC(=O)C(C)(C)C3CC(OC(=O)C(O)C(C)C)C2(C)C23OC2CC(c2ccoc2)C13C (stereo unspecified)
inactive: S. cerevisiae deletion strains, locus YAL013W, strain DEP1, hits give low values 1.01 | S. cerevisiae deletion strains, locus YBR021W, strain FUR4, hits give low values 0.996 | S. cerevisiae deletion strains, locus YBR229C, strain ROT2, hits give low values 0.989 | S. cerevisiae deletion strains, locus YCL029C, strain bik1, hits give low values 0.978 | S. cerevisiae deletion strains, locus YDL035C, strain GPR1, hits give low values 0.976 | S. cerevisiae deletion strains, locus YDL074C, strain BRE1, hits give low values 1.02 | S. cerevisiae deletion strains, locus YDL101C, strain DUN1, hits give low values 1 | S. cerevisiae deletion strains, locus YDL134C, strain PPH21, hits give low values 1 | S. cerevisiae deletion strains, locus YDL185W, strain tfp1, hits give low values 0.988 | S. cerevisiae deletion strains, locus YDL192W, strain arf1, hits give low values 0.989 | S. cerevisiae deletion strains, locus YDR101C, strain arx1, hits give low values 0.991 | S. cerevisiae deletion strains, locus YDR150W, strain NUM1, hits give low values 1.01 | S. cerevisiae deletion strains, locus YDR162C, strain NBP2, hits give low values 1.02 | S. cerevisiae deletion strains, locus YDR318W, strain mcm21, hits give low values 0.966 | S. cerevisiae deletion strains, locus YDR388W, hits give low values 0.988 | S. cerevisiae deletion strains, locus YDR502C, strain sam2, hits give low values 1.02 | S. cerevisiae deletion strains, locus YEL061C, strain CIN8, hits give low values 1 | S. cerevisiae deletion strains, locus YER110C, hits give low values 0.992 | S. cerevisiae deletion strains, locus YER155C, strain BEM2, hits give low values 1 | S. cerevisiae deletion strains, locus YER167W, strain BCK2, hits give low values 0.982 | S. cerevisiae deletion strains, locus YGL078C, strain dbp3, hits give low values 1 | S. cerevisiae deletion strains, locus YGL086W, strain mad1, hits give low values 0.978 | S. cerevisiae deletion strains, locus YGL248W, strain PDE1, hits give low values 0.999 | S. cerevisiae deletion strains, locus YGR078C, strain PAC10, hits give low values 1.04 | S. cerevisiae deletion strains, locus YGR135W, strain pre9, hits give low values 1.02 | S. cerevisiae deletion strains, locus YGR229C, strain SMI1, hits give low values 1.02 | S. cerevisiae deletion strains, locus YGR252W, strain gcn5, hits give low values 0.946 | S. cerevisiae deletion strains, locus YHR030C, strain SLT2, hits give low values 0.994 | S. cerevisiae deletion strains, locus YHR079C, strain IRE1 (second series), hits give low values 1 | S. cerevisiae deletion strains, locus YHR094C, strain hxt1, hits give low values 0.988 | S. cerevisiae deletion strains, locus YHR129C, strain ARP1, hits give low values 1 | S. cerevisiae deletion strains, locus YHR200W, strain rpn10, hits give low values 0.987 | S. cerevisiae deletion strains, locus YIL066C, strain RNR3, hits give low values 0.994 | S. cerevisiae deletion strains, locus YIL073C, strain SPO22, hits give low values 0.902 | S. cerevisiae deletion strains, locus YIL125W, strain kgd1, hits give low values 0.986 | S. cerevisiae deletion strains, locus YIR030C, strain dcg1, hits give low values 0.988 | S. cerevisiae deletion strains, locus YJL095W, strain BCK1, hits give low values 1.05 | S. cerevisiae deletion strains, locus YJL134W, strain LCB3, hits give low values 0.997 | S. cerevisiae deletion strains, locus YJL168C, strain set2, hits give low values 0.992 | S. cerevisiae deletion strains, locus YJL187C, strain SWE1 (second series), hits give low values 1.01 | S. cerevisiae deletion strains, locus YJR043C, strain POL32, hits give low values 0.969 | S. cerevisiae deletion strains, locus YJR075W, strain HOC1, hits give low values 1.01 | S. cerevisiae deletion strains, locus YKL009W, strain mrt4, hits give low values 1.08 | S. cerevisiae deletion strains, locus YKL068W, hits give low values 1 | S. cerevisiae deletion strains, locus YKL085W, strain MDH1 (second series), hits give low values 1.04 | S. cerevisiae deletion strains, locus YKL085W, strain MDH1, hits give low values 1.04 | S. cerevisiae deletion strains, locus YKL190W, strain CNB1, hits give low values 0.998 | S. cerevisiae deletion strains, locus YKR001C, strain vps1, hits give low values 0.991 | S. cerevisiae deletion strains, locus YLR039C, strain RIC1, hits give low values 0.962 | S. cerevisiae deletion strains, locus YLR058C, strain SHM2, hits give low values 0.995 | S. cerevisiae deletion strains, locus YLR102C, strain apc9, hits give low values 0.982 | S. cerevisiae deletion strains, locus YLR262C, strain YPT6, hits give low values 0.973 | S. cerevisiae deletion strains, locus YLR268W, strain sec22, hits give low values 1.02 | S. cerevisiae deletion strains, locus YLR330W, strain CHS5, hits give low values 0.996 | S. cerevisiae deletion strains, locus YLR342W, strain FKS1 (second series), hits give low values 0.987 | S. cerevisiae deletion strains, locus YLR371W, strain rom2, hits give low values 0.985 | S. cerevisiae deletion strains, locus YLR418C, strain cdc73, hits give low values 1 | S. cerevisiae deletion strains, locus YML016C, strain PPZ1, hits give low values 1 | S. cerevisiae deletion strains, locus YML032C, strain rad52, hits give low values 0.97 | S. cerevisiae deletion strains, locus YML124C, strain tub3, hits give low values 0.993 | S. cerevisiae deletion strains, locus YMR078C, strain ctf18, hits give low values 0.977 | S. cerevisiae deletion strains, locus YMR223W, strain ubp8, hits give low values 0.983 | S. cerevisiae deletion strains, locus YMR263W, strain SAP30, hits give low values 1.04 | S. cerevisiae deletion strains, locus YMR307W, strain GAS1, hits give low values 0.912 | S. cerevisiae deletion strains, locus YNL067W, strain RPL9B, hits give low values 1.03 | S. cerevisiae deletion strains, locus YNL128W, strain TEP1, hits give low values 1.01 | S. cerevisiae deletion strains, locus YNL153C, strain GIM3, hits give low values 1.05 | S. cerevisiae deletion strains, locus YNL233W, strain BNI4, hits give low values 1.03 | S. cerevisiae deletion strains, locus YNL250W, strain rad50, hits give low values 0.992 | S. cerevisiae deletion strains, locus YNL271C, strain bni1, hits give low values 0.993 | S. cerevisiae deletion strains, locus YNL298W, strain CLA4, hits give low values 0.99 | S. cerevisiae deletion strains, locus YNL307C, strain MCK1, hits give low values 0.979 | S. cerevisiae deletion strains, locus YNL322C, strain KRE1, hits give low values 0.999 | S. cerevisiae deletion strains, locus YNR052C, strain pop2, hits give low values 0.988 | S. cerevisiae deletion strains, locus YOL006C, strain TOP1, hits give low values 0.949 | S. cerevisiae deletion strains, locus YOL012C, strain htz1 2.38 | S. cerevisiae deletion strains, locus YOL147C, strain pex11, hits give low values 0.999 | S. cerevisiae deletion strains, locus YOR061W, strain CKA2, hits give low values 1 | S. cerevisiae deletion strains, locus YOR069W, strain VPS5, hits give low values 0.978 | S. cerevisiae deletion strains, locus YOR136W, strain idh2, hits give low values 0.979 | S. cerevisiae deletion strains, locus YOR144C, strain elg1, hits give low values 1 | S. cerevisiae deletion strains, locus YOR184W, strain ser1, hits give low values 0.946 | S. cerevisiae deletion strains, locus YOR316C, strain cot1, hits give low values 0.996 | S. cerevisiae deletion strains, locus YPL055C, strain LGE1, hits give low values 1.05 | S. cerevisiae deletion strains, locus YPL241C, strain CIN2, hits give low values 1 | S. cerevisiae deletion strains, locus YPR119W, strain clb2, hits give low values 0.993 | S. cerevisiae deletion strains, locus YPR141C, strain kar3, hits give low values 0.99 | S. cerevisiae deletion strains, locus YPR163C, strain tif3, hits give low values 0.986 | S. cerevisiae deletion strains, locus YPR167C, strain met16, hits give low values 0.99 | S. cerevisiae deletion strains, strain wtn01, hits give low values 1 | S. cerevisiae strains, strain wild type, hits give low values 0.985
